Compound activity as filed in PubChem.
Not all results are given here.
aSyn UTR act: Activators via SNCA 5'UTR binding, MLPCN; alpha-synuclein 5'UTR reporter, activators screen; activity score, % (tested at 7.5 µM), hits read low; 7.1% of 300,000 active; in the data active means activity score below about -60%
Starred values were filed as active, the others as inactive.

SMILES	aSyn UTR act
COc1ccc(C)cc1Nc1nc(N)c2ccccc2n1	-101.7*
Cc1ccc(NC(=O)CSc2ccc(C(N)=O)cc2[N+](=O)[O-])cc1	-66.8*
COc1ccc(CNc2ncccc2[N+](=O)[O-])cc1	-79.5*
CCN(C(=O)c1cc2ccccc2oc1=O)c1ccccc1	-123.8*
CCCOc1ccc(-c2nnc(-c3ccco3)o2)cc1	64.7
Cn1c2ccc(CC(=O)O)cc2c2cc(CC(=O)O)ccc21	-64.7*
Cc1ccc(-n2sc3ccccc3c2=O)cc1	-121.2*
O=C(NC(=O)c1ccc(F)cc1F)Nc1ccc(Cl)cc1	-158.7*
COc1cccc(NC(=O)c2cc(=O)c3ccccc3o2)c1	-72.2*
CC1(C)CC(=O)c2cnc(N3CCc4ccccc43)nc2C1	-117.7*
COc1ccc(NC(=O)/C(C#N)=C\c2ccc(Br)o2)cc1	-114.3*
COc1ccc(CSc2nnc(SCc3ccc([N+](=O)[O-])cc3)s2)cc1	-121.6*
Cc1cccc(OCCn2nnc3ccccc32)c1C	-179.9*
O=C(/C=C/c1ccco1)Nc1ccc(Oc2ccc(Cl)cc2)cc1	-203.2*
Cc1ccc(N=C2NC(=O)/C(=C/c3cccn3C)S2)cc1	-79.7*
O=C(CSc1ncnc2nc[nH]c12)c1ccccc1	-86.9*
CC(/C=N/NC(=O)c1cccs1)=C\c1ccccc1	-99.2*
COC(=O)c1ccc(-c2ccc(Cl)cc2)nc1C	-125.5*
COc1ccc(-n2c(/C=C3\C(=O)N(C)c4ccccc43)nc3ccccc3c2=O)cc1	-107.3*
CCCCN1C(=O)C(=O)N(c2ccccc2)C1=S	-134.5*
O=C(c1ccc(F)cc1)c1ccc(-c2ccc(F)cc2)nc1	-140.5*
O=C(c1ccc(-c2cccc(C(F)(F)F)c2)o1)N1CCOCC1	-71.2*
NC(=O)c1cnn(-c2ccc3ccccc3c2)c1N	-124.6*
CSc1nc2c(cnn2-c2ccccc2)c(=O)n1N	-91.6*
O=C(Nc1cc2c(cc1Cl)OCCCO2)c1ccc(F)cc1	-89.8*
SMILES	aSyn UTR act
COc1ccc(N)cc1-n1c(C)ccc1C	-117.9*
COC(=O)c1sccc1NC(=O)c1ccc(OC)cc1OC	-98.2*
COc1ccc2cc3cc(C(=O)N4CCCC(C)C4)oc3nc2c1 (stereo not drawn)	-64.4*
C/C(=N\NC(=O)c1ccc(CSc2nncn2C)cc1)c1cccs1	-62.1*
Cc1ccc(/C=N/N2CCN(c3ccccn3)CC2)cc1	-105.3*
CC(=O)Nc1ccc(-c2csc(Nc3cc(C)ccn3)n2)cc1	-100.6*
c1ccc(-c2ccc(-c3[nH]ncc3CN3CCC(N4CCSCC4)CC3)cc2)cc1	-143.3*
O=C(Nc1ccncc1)c1cc(-c2cccc(Br)c2)nc2ccccc12	56.9
CC(C)SCCCCOc1ccc2ccccc2c1	-112.2*
CC(=O)Nc1ccc(-c2csc(Nc3ncccn3)n2)cc1	-89.4*
COc1ccc(NC(=O)C(=O)NCC(c2ccco2)N2CCc3ccccc32)cc1 (stereo not drawn)	84.9
COc1cccc(CNc2cnc3ccccc3c2)c1O	-218.5*
CC(C)CN(C(=O)c1ccc(=O)n(C)n1)c1nc2ccccc2s1	-109.3*
O=C(Nc1ccc(C(=O)c2ccccc2)cc1)c1ccccc1	-188.7*
COc1ccc(-c2coc3cc4oc(=O)cc(-c5ccccc5)c4cc23)cc1F	112.9
CCN(c1ccccc1)c1ncnc2c1cnn2-c1ccccc1	-150.3*
Brc1ccccc1C1=Nn2c(nnc2-c2ccccc2)SC1	57.5
Cc1cccc(C(=O)Nc2ccccc2C(=O)OCC(=O)Nc2ccc(C#N)cc2)c1	-100.0*
COc1ccc(OC)c(NC(=O)c2cc(-c3cc(C)c(C)cc3O)n[nH]2)c1	-95.2*
O=C(c1cnn(-c2cccc(F)c2)c1)c1ccccc1O	-194.0*
Cc1ccc(/C=N\Nc2nc3ccc(Cl)cc3[nH]2)o1	-192.3*
OC1CCCN(C(=S)Nc2ccc(SC(F)F)cc2)C1 (stereo not drawn)	-68.3*
Oc1ccc(CN2CCC(Cc3ccccc3)CC2)c2cccnc12	105.0
O=C(NC(=S)Nc1ccc2c(c1)OCCO2)c1cccc(Br)c1	-301.6*
Nc1nc(SCC(=O)Nc2ccc(OCc3ccccc3)cc2)n[nH]1	-84.5*
SMILES	aSyn UTR act
COc1ccc(/C=N/Nc2nc(C(=O)O)cs2)cc1	-78.4*
OC1CCCN(c2c3c(nc4cc(-c5cccc(F)c5)nn24)CCCC3)C1 (stereo not drawn)	-98.5*
O=C(c1cnn(-c2ccccc2)c1)c1ccc2ccccc2c1O	-119.4*
COc1cccc(-c2csc(NC(=O)Nc3ccccc3)n2)c1	-165.6*
O=C(c1ccccc1Sc1c(Cl)cccc1[N+](=O)[O-])N1CCOCC1	-73.7*
CC(=O)c1cccc(NC(=O)c2ccc3c(c2)CCCC3)c1	-132.2*
Nc1nn(-c2ccccc2)c(N)c1N=Nc1ccccc1F	-98.0*
CCn1cnc2cc(NCc3ccc(Br)cc3)ccc21	-140.3*
Cc1ccccc1Cn1c(O)c(N=NC(=S)Nc2ccccc2F)c2ccccc21	72.5
CCCCN=C(C)c1c(O)c2ccccc2oc1=O	-159.0*
C=CCn1c(NC(=O)c2ccc(C)cc2)nc2ccccc21	-111.2*
COc1ccc(C(=O)C(OC(=O)c2ccccc2Cl)c2ccccc2)cc1 (stereo not drawn)	-104.0*
